From PubChem BioAssay AID602357 (National Center for Advancing Translational Sciences (NCATS), 2012) come the findings set out here.

Records with an inconclusive call do not appear. The source made the active and inactive calls. The call rests on the fitted dose curve; in most records, active means well fitted inhibition curve with a large enough effect; inconclusive means small, poorly fitted or top-dose-only effect; inactive means no such curve, though single readings can be large or run the other way.

Luciferin 4-monooxygenase (Photinus pyralis), sequence (P08659 whole entry, looked up): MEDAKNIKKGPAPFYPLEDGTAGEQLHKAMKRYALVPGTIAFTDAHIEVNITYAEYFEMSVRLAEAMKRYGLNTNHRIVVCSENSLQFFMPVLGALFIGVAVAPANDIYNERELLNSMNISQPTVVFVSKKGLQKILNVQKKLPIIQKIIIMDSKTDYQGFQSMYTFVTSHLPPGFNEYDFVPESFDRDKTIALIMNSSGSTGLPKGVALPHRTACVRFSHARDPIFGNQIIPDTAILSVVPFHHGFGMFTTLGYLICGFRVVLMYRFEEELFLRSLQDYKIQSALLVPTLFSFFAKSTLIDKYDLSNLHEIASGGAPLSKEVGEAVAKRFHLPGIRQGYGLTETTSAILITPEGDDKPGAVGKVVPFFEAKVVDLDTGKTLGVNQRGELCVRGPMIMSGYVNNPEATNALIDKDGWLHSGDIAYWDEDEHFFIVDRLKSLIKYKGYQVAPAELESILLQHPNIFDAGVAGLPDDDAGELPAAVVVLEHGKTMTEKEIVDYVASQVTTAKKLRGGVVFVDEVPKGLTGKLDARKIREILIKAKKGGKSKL

The target in this assay is Luciferin 4-monooxygenase (Photinus pyralis) (UniProt P08659). Kind of assay: FLuc inhibitory activity for the follow-up compounds in a biochemical assay with Km concentrations of substrate. The conditions noted are these: purified FLuc, Km substrates, luminescence; series mostly up to 57.5 µM; activity change, negative = inhibition: at the top concentration. The source says:
NCGC Assay Overview: Firefly (Photinus pyralis) luciferase is one of the most commonly used transcriptional reporters. It is considered one of the more dynamically responsive reporters - that is, responsive to changes in reporter transcription - as it requires no post-translational modifications and is enzymatically active directly after protein synthesis (Wood, 1998). With no endogenous expression in mammalian cells and without the requirement of external excitation, it offers very little background signal, thus generally providing excellent signal to background for most assays. Previous profiling work to determine the prevalence of compounds that affect FLuc enzymatic activity (PubChem AID 411) identified that ~3% of the MLSMR library (then at ~72K) inhibited FLuc. […] Of the compounds identified in this profile that inhibited FLuc, 151 compounds were selected for further analysis, in an effort to better understand their mode of inhibiting FLuc. The assay described here confirms the FLuc inhibitory activity of the 151 compounds.
NCGC Assay Protocol Summary: Reagents: 50mM Tris acetate, pH 7.5; 10mM Mg acetate; 10uM D-luciferin (Sigma #L9504); 10uM ATP; 0.01% Tween-20; 0.05% BSA; 10nM P. pyralis luciferase (Sigma #L9506) Control compounds used were two known firefly luciferase inhibitors (3-(5-(3-chlorophenyl)-1,2,4-oxadiazol-3-yl)benzoic acid and 5-(2-fluorophenyl)-3-phenyl-1,2,4-oxadiazole), and DMSO. Three microliters containing firefly luciferase substrates in buffer (final concentrations: 50mM Tris acetate, pH 7.5, 10mM Mg acetate, 0.01% Tween-20, 0.05% BSA, 10uM D-luciferin, and 10uM ATP) are dispensed into each well of a Greiner white, solid-bottom 1536-well format plate using a flying reagent dispenser (FRD). These assay plates were then treated with 23nL of compound or DMSO using a Kalypsys pin tool, which allows for delivery of a 12-point intraplate titration of each compound to the assay plate (quantitative HTS), with a final compound concentrations ranging from approximately ~60uM to 0.3nM. One microliter of firefly luciferase in 500mM Tris-acetate buffer was then delivered by FRD to each well for a final enzyme concentration of 10nM. Luciferase activity was then measured using a ViewLux CCD imager (PerkinElmer), with an average exposure time of 2-30 seconds (2X binning, medium/high gain).
In the case of `CC(C)C(=O)Nc1cccc(C(=O)Nc2ccccc2C(=O)O)c1`, the Potency was 5.8 µM (active).
Same read-out and setting: then `Cc1ccc(C(=O)Nc2cccc(C(=O)O)c2)cc1S(=O)(=O)N1CCCC1`, with 0.058 µM (active); and `COc1ccc(C(=O)Nc2cccc(C(=O)O)c2)cc1S(=O)(=O)N1CCCC1`, with 5.17 µM (active).
With `COc1ccc2nc(NC(=O)CCc3nc(-c4ccccc4F)no3)sc2c1`, the “activity change, negative = inhibition” value is -0.429% (inactive).
`COc1ccc(C(=O)Nc2ccccc2C(=O)N/N=C/c2ccc(O)c(OC)c2)cc1`: the Potency is 0.0037 µM (active).
The same measure, in the same setting: under `COc1ccc(C(=O)Nc2ccccc2C(=O)Nc2ccc(C(=O)O)cc2)cc1` stands 1.63 µM (active); under `COc1ccc(-c2cccc(C(=O)Nc3cccc(C(=O)O)c3)c2)cc1`, 4.61 µM (active).
As to `O=C(O)c1ccc(NC(=O)c2cccc(C(=O)Nc3ccc(C(=O)O)cc3)c2)cc1`, the “activity change, negative = inhibition” value was -8.45% (inactive).
In the case of `O=C(Nc1ccccc1C(=O)O)c1ccccc1`, the Potency was 32.6 µM (active).
Same read-out and setting: then `CN(C)S(=O)(=O)c1ccc(C(=O)Nc2ccccc2C(=O)O)cc1`, with 13 µM (active).
Take `Cc1c(NC(=O)C(C)(C)C)cccc1-c1nc2ccccc2s1`: the Potency was 3.26 µM (active).
As for `NC(=O)Cc1ccc2sc(-c3ccccc3)nc2c1`, the Potency is 5.17 µM (active).
Take `Nc1ccc(-c2nc3ccc(C(=O)O)cc3s2)cc1`: the Potency was 0.0073 µM (active).
Consider `CN(C)S(=O)(=O)c1ccc(C(=O)Nc2cccc(C(=O)O)c2)cc1`, for which the Potency is 10.3 µM (active).
Turning to `O=C(O)c1ccc(NC(=O)c2ccccc2NC(=O)c2ccccc2Br)cc1`, the Potency was 23.1 µM (active).
`COc1ccc2nc(NC(=O)c3ccc(S(=O)(=O)N4CCCC(C)C4)cc3)sc2c1` (stereo not given): the “activity change, negative = inhibition” value was -0.483% (inactive).
Regarding `COc1ccc2nc(NC(=O)c3cccc(S(=O)(=O)N4CCOCC4)c3)sc2c1`, the Potency is 20.6 µM (active).
Turning to `O=C(COC(=O)c1ccccc1[N+](=O)[O-])c1ccc2c(c1)OCO2`, the Potency is 0.0058 µM (active).
As for `Nc1ccc(-c2nc3cc(N)ccc3s2)cc1`, the Potency is 0.819 µM (active).
`Nc1ccc2nc(-c3ccccc3)sc2c1`: the Potency was 0.163 µM (active).
For `CCOc1ccc2nc(NC(=O)c3cccnc3)sc2c1`, the Potency is 2.91 µM (active).
On to `O=C(O)c1cccc(NC(=O)c2ccc(S(=O)(=O)c3ccccc3)cc2)c1`, for which the Potency was 5.8 µM (active).
Take `Nc1ccc(C(=O)Nc2ccccc2C(=O)O)cc1`: the Potency was 7.3 µM (active).
Regarding `O=C(Nc1ccccc1C(=O)O)c1ccc(NC(=O)C2CC2)cc1`, the Potency was 2.59 µM (active).
Same read-out and setting: then `Cc1c(NC(=O)c2cccs2)cccc1-c1nc2ccccc2s1`, with 4.11 µM (active).
Take `Cc1ccc(C(=O)Nc2ccc(C(=O)O)cc2)cc1S(=O)(=O)NCc1ccccc1`: the “activity change, negative = inhibition” value is 3.69% (inactive).
As for `COc1ccc2nc(NC(=O)Cc3cccs3)sc2c1`, the Potency is 7.3 µM (active).
As to `O=C(Nc1ccccc1C(=O)O)c1ccc(NC(=O)C2CCCCC2)cc1`, the Potency is 11.6 µM (active).
Still for that read-out and setting: then `C/C(=N\NC(=O)c1ccccc1NC(=O)c1ccc(Cl)cc1)c1ccncc1`, with 0.0116 µM (active); and `O=C(O)c1ccc(NC(=O)c2cccc(NC(=O)c3cccs3)c2)cc1`, with 9.19 µM (active).
For `CC(C)Oc1ccc(C(=O)Nc2ccc(-c3nc4ccccc4s3)cc2)cc1`, the “activity change, negative = inhibition” value was -2.68% (inactive).
On to `CCOc1ccc(C(=O)Nc2ccccc2C(=O)O)cc1`, for which the Potency is 1.46 µM (active).
With `Cc1ccc2nc(-c3ccc(N)cc3)sc2c1`, the Potency was 0.0819 µM (active).
For the compound `Cc1ccc(C(=O)Nc2ccccc2C(=O)O)cc1S(=O)(=O)N1CCCCCC1`, the Potency is 1.83 µM (active).
On to `COc1ccc2nc(NC(=O)c3cccs3)sc2c1`, for which the Potency was 20.6 µM (active).
Still for that read-out and setting: then `CC(=O)Nc1cccc(-c2nc3ccccc3s2)c1C`, with 23.1 µM (active).
For the compound `CC(C)c1ccc(C(=O)Nc2ccc(-c3nc4ccccc4s3)c(Cl)c2)cc1`, the “activity change, negative = inhibition” value was -34.9% (inactive).
Turning to `CN(C)c1cccc(C(=O)Nc2ccc(-c3nc4ccccc4s3)cc2)c1`, the Potency is 2.91 µM (active).
With `O=C(Nc1cccc(-c2nc3ccccc3s2)c1)c1cc(-n2cnnc2)ccc1Cl`, the Potency was 11.6 µM (active).
As for `O=C(O)c1cccc(NC(=O)c2cccc(S(=O)(=O)N3CCCCC3)c2)c1`, the Potency is 1.63 µM (active).
